A short description of experiment [1]: qHTS assay for small molecules that induce genotoxicity in human embryonic kidney cells expressing luciferase-tagged ATAD5 (AID 651632). Also: nearly all actives have a fitted effect of over 15% in size. Also: potency is read from the fitted curve at half-maximal effect. The method, boiled down:
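Cells were seeded at 2,000 per well, dosed with compound, and incubated 16 hr at 37C in 5% CO2. Luciferase activity was then quantified after a 30 min room-temperature incubation with Amplite.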

The nature of experiment [2]: qHTS assay for small molecules that induce genotoxicity in human embryonic kidney cells expressing luciferase-tagged ATAD5 - cell viability (AID 651634; calls by dose curve; also: nearly all actives have a fitted effect of over 25% in size; also: potency is read from the fitted curve at half-maximal effect). The method, boiled down: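 Cells (HEK293T, luciferase-tagged ATAD5) are seeded at 2,000 per well, dosed with compound or DMSO vehicle, and incubated 15.5 hr at 37C and 5% CO2. CellTiter-Fluor is added for 30 min before fluorescence is measured.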
A general note: Quantitative high-throughput screening tests each substance at several concentrations.

The nature of experiment [3]: qHTS assay for small molecule disruptors of the mitochondrial membrane potential - cell viability (AID 720634; calls by dose curve;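 also: human HepG2 liver cancer cells; series mostly up to about 83 µM; nearly all actives have a fitted effect of over 20% in size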). The method, boiled down:
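Cytotoxicity was measured by ATP quantitation in HepG2 wells that had first been treated with compound for 1 hr and stained with m-MPI dye; CellTiter-Glo incubation was 30 min at room temperature.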

The nature of experiment [4]: qHTS assay for small molecule disruptors of the mitochondrial membrane potential (AID 720635). Also: potency is read from the fitted curve at half-maximal effect. The method, boiled down:
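Mitochondrial membrane potential tracked with Mito-MPS dye, red aggregates (ex 540/em 590 nm) against green monomers (ex 490/em 535 nm). Compound treatment 1 hr at 37C, dye 30 min in HepG2.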

Experiment [5] in a line: qHTS assay to test for compound auto fluorescence at 590 nm (red) in HepG2 cells (AID 720674). The method, boiled down:
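We screened compounds on adherent HepG2 cells, incubating them for an hour at 37 C in 5% CO2 before reading emission at 590 nm under 540 nm excitation; values reflect equivalence to Rose Bengal sodium fluorescence.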

A short description of experiment [6]: qHTS assay to test for compound auto fluorescence at 535 nm (green) in HepG2 cells (AID 720675).
Experiment [7] is described as follows: qHTS assay to test for compound auto fluorescence at 460 nm (blue) in HEK293 cells (AID 720678). The method, boiled down: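 Blue read-out at excitation 405 nm and emission 460 nm follows overnight compound exposure of HEK293 cells at 37C in 5% CO2. Activity is given as auto fluorescence equivalency to triamterene.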
Experiment [8] in a line: qHTS assay to test for compound auto fluorescence at 590 nm (red) in HEK293 cells (AID 720679). The method, boiled down:
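Red channel, Ex/Em 540/590nm; signal expressed as equivalency to Rose Bengal sodium. HEK293, 2,000 cells/well, 10% dialyzed FBS; 23 nL compound pinned after 4-5 hr attachment; overnight 37C/5% CO2 before reading.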

Experiment [9] can be described thus: qHTS assay for small molecule agonists of the p53 signaling pathway - cell viability (AID 651633; calls by dose curve; also: nearly all actives have a fitted effect of over 30% in size; also: potency is read from the fitted curve at half-maximal effect). The method, boiled down: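 Viability counter-read: CellTiter-Glo luminescence (30 min, room temperature) in the same p53RE-bla plates. These plates had been exposed to compounds for 16 h at 37 C.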

Inconclusive results are not listed. The source made the active and inactive calls. Unless noted, calls follow the shape of the dose curve; as a rule, active = well fitted curve in the direction sought with a large enough effect in the repeat runs; inconclusive = weak or mixed curves; inactive = no such curve, though single readings can be large; an effect the other way counts as inactive or inconclusive.

Turning to `C#C[C@]1(O)CC[C@H]2[C@@H]3CCC4=CCCC[C@@H]4[C@H]3C(=C)C[C@@]21CC`, the Potency entry in experiment [1], in experiment [2], in experiment [3], in [5], in experiment [6] and in experiment [7] was “inactive” throughout. The Potency entry in [8] was “inactive”. Besides, the Potency in experiment [4] was 21.1 µM (active).
As to `CC1(C)S[C@@H]2[C@H](NC(=O)[C@H](NC(=O)N3CCN(S(C)(=O)=O)C3=O)c3ccccc3)C(=O)N2[C@H]1C(=O)O`, the Potency result in experiment [1], in [2], in [3], in experiment [4], in experiment [5] and in experiment [6] was “inactive” in each case. The Potency result in experiment [7] and in experiment [8] was “inactive” each time.
With `C=CC[C@@H]1/C=C(\C)C[C@H](C)C[C@H](OC)[C@H]2O[C@@](O)(C(=O)C(=O)N3CCCC[C@H]3C(=O)O[C@H](/C(C)=C/[C@@H]3CC[C@@H](O)[C@H](OC)C3)[C@H](C)[C@@H](O)CC1=O)[C@H](C)C[C@@H]2OC`, the Potency entry in [1], in experiment [3], in experiment [5], in experiment [6], in experiment [7] and in experiment [8] was “inactive” each time. For the same molecule, the Potency in experiment [9] was 26.6 µM (active).
Turning to `O=C(O)c1cc(N=Nc2ccc(O)c(C(=O)O)c2)ccc1O`, the Potency result in experiment [1], in experiment [2], in experiment [3], in [4], in experiment [5] and in experiment [6] was “inactive” each time. The Potency entry in experiment [7] and in experiment [8] was “inactive” each time.
In the case of `C/C1=C2N=C(/C=C3N=C(/C(C)=C4\[N-][C@@](C)([C@@H]5N=C1[C@](C)(CCC(=O)NCC(C)OP(=O)(O)O[C@H]1[C@@H](O)[C@@H](n6cnc7cc(C)c(C)cc76)O[C@@H]1CO)[C@H]5CC(N)=O)[C@@](C)(CC(N)=O)[C@@H]4CCC(N)=O)[C@@](C)(CC(N)=O)[C@@H]\3CCC(N)=O)C(C)(C)[C@@H]/2CCC(N)=O.CC(=O)O.[Co]` (stereo partly specified), the Potency result in [1], in [9], in experiment [3], in experiment [6], in [7] and in [8] was “inactive” each time.
With `CCOC(=O)[C@H](CS)NCCN[C@@H](CS)C(=O)OCC`, the Potency result in experiment [1], in experiment [2], in experiment [3], in experiment [4], in [5] and in [6] was “inactive” in each case. The Potency result in [7] and in [8] was “inactive” throughout.
With `COC(=O)C1=C(C)NC(C)=C(C(=O)O[C@H]2CCN(Cc3ccccc3)C2)[C@H]1c1cccc([N+](=O)[O-])c1`, the Potency entry in experiment [1], in [9], in experiment [3], in experiment [6], in experiment [7] and in experiment [8] was “inactive” throughout.
Regarding `C=C[C@]1(C)C[C@@H](OC(=O)CSC(C)(C)CNC(=O)[C@H](N)C(C)C)[C@]2(C)[C@H](C)CC[C@]3(CCC(=O)[C@H]32)[C@@H](C)[C@@H]1O`, the Potency result in [1], in experiment [9], in [3], in [5], in experiment [6] and in [7] was “inactive” each time. The Potency entry in experiment [8] was “inactive”.
For the molecule `Cc1ccc(S(=O)(=O)NC(=O)N[C@@H](C)Cc2ccccc2)cc1`, the Potency entry in experiment [1], in experiment [2], in [3], in experiment [4], in [6] and in experiment [7] was “inactive” each time. Besides, the Potency entry in [8] is “inactive”.
For `NCCC(=O)[N-][C@@H](Cc1cnc[nH]1)C(=O)O.[Zn]`, the Potency result in [1], in experiment [2], in [3], in experiment [4], in [5] and in [6] was “inactive” in each case. Moreover, the Potency result in [7] and in experiment [8] was “inactive” in each case.
In the case of `CCC(=O)NCCC1CCc2ccc3c(c21)CCO3` (stereo unspecified), the Potency entry in experiment [1], in [2], in experiment [3], in experiment [5], in experiment [6] and in [7] was “inactive” throughout. The Potency result in [8] was “inactive”.
As to `CC[C@]1(O)CC2CN(CCc3c([nH]c4ccccc34)[C@@](C(=O)OC)(c3cc4c(cc3OC)N(C)[C@H]3[C@@](O)(C(N)=O)[C@H](O)[C@]5(CC)C=CCN6CC[C@]43[C@@H]65)C2)C1` (stereo partly specified), the results for the Potency in experiment [1], in experiment [2] and in experiment [4] were 3.35 µM (active), 0.531 µM (active) and 10.6 µM (active), respectively. Moreover, the Potency entry in experiment [3], in [5], in [6], in [7] and in experiment [8] was “inactive” each time.
In the case of `Cc1cc(O)c2c(c1)O[C@@]1(C)CC[C@H]3C(C)(C)CCCC34CO[C@@H]2[C@H]41` (stereo partly specified), the Potency result in [1], in experiment [5], in experiment [6], in experiment [7] and in experiment [8] was “inactive” throughout. The Potency in experiment [9] is 26.6 µM (active).
As for `CC(C)N=c1cc2n(-c3ccc(Cl)cc3)c3ccccc3nc-2cc1Nc1ccc(Cl)cc1`, the Potency entry in experiment [1], in [2], in experiment [3], in experiment [5], in experiment [6] and in experiment [7] was “inactive” in each case. Moreover, in experiment [8], the Potency entry was “inactive”.
Turning to `CN1CCN(C2=Nc3ccccc3Cc3ccccc32)CC1`, the Potency result in experiment [1], in [2], in [3], in experiment [5], in experiment [6] and in experiment [7] was “inactive” each time. The Potency result in experiment [8] is “inactive”.
As for `CCC(=O)OCC(=O)[C@@]1(OC(=O)CC)[C@@H](C)C[C@H]2[C@@H]3CCC4=CC(=O)C=C[C@]4(C)[C@@]3(F)[C@@H](O)C[C@@]21C`, the Potency result in [1], in [2], in experiment [3], in experiment [5], in [6] and in experiment [7] was “inactive” each time. Further, the Potency entry in experiment [8] was “inactive”. The Potency in experiment [4] was 23.7 µM (active).
Turning to `COc1ccccc1N1CCN(CCCC(=O)c2ccc(F)cc2)CC1`, the Potency entry in [1], in experiment [2], in experiment [3], in experiment [5], in experiment [6] and in [7] was “inactive” in each case. Also, the Potency result in [8] is “inactive”.
On to `CCC(=O)Oc1ccc2c(c1)CC[C@@H]1[C@@H]2CC[C@]2(C)[C@@H](OC(=O)CC)CC[C@@H]12`, for which the Potency result in [1], in experiment [2], in [3], in [4], in experiment [5] and in [6] was “inactive” throughout. For the same molecule, the Potency entry in experiment [7] and in experiment [8] was “inactive” in each case.

For the origin of these results see PubChem BioAssay (Tox21).
